Assay outcomes: PubChem BioAssay, several laboratories
PostGolgi yeast = growth inhibition of a yeast mutant, post-Golgi transport screen; post-Golgi transport phenotypic cell assay; inhibition, % at 10 µM; 98,000 tested, 0.9% active;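 further: yeast cells grown in 1536-well plates; yeast grown about 18 h at 30C before absorbance read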
PostGolgi ctrl = inhibits growth of the yeast control strain; 98,000 tested, 5% active; inhibition, % at 10 µM; efflux-deficient yeast background strain, growth absorbance A615, 16 h
CYP2C9 activ = CYP2C9 (human) activation; AID 1024; 96,000 tested, 1.4% active; activation factor at 5 µM; P11712; recombinant CYP2C9, luciferin-H conversion, luminescence; hits give high values; factor 1 = untreated enzyme, 0 = blocked;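 active means activation factor of 2 or more for CYP2C9 at a 5 µM dose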
Target sequence (P11712 whole entry, looked up): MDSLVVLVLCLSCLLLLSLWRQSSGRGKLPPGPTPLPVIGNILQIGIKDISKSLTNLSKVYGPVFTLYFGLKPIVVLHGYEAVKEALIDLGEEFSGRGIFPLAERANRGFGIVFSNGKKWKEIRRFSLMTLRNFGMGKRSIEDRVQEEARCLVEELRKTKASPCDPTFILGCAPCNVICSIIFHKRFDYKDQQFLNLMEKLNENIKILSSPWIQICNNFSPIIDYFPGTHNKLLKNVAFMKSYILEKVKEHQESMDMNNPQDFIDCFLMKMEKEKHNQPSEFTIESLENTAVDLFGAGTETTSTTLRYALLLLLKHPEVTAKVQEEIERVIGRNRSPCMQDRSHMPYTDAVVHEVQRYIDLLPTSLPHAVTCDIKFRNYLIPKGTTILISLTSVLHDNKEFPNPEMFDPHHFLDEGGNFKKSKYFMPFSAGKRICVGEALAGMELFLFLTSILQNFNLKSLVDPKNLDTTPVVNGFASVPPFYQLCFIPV
CYP2C9 inhib = inhibitors of human CYP2C9; P11712; CYP2C9 Supersomes, luciferin-H conversion, luminescence; inhibition, % at 5 µM; 96,000 tested, 20% active; AID 777;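 active means blocking of liver enzyme CYP2C9 beyond about 50% at 5 µM, limit read from the data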
CYP2C19 activ = cytochrome P450 2C19 (human) activation; recombinant CYP2C19, luciferin-H EGE luminescence; hits give high values; 0 = fully inhibited enzyme, 1 = untreated enzyme; P33261; activation factor at 5 µM; AID 1025; 96,000 tested, under 10 active;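 active means activation factor of at least 2 at 5 µM in the primary screen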
CYP2C19 inh = human CYP2C19 inhibition | CYP2C19 Supersomes, luciferin-H EGE luminescence, 30 min | inhibition, % at 5 µM | 96,000 tested, 21% active;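 active means CYP2C19 inhibition above a set limit at 5 µM in the primary screen, cut at about 50% in these data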
Numbers stand for hits; . = inactive; / = not tested or not shown; ! = not confirmed by another sample. An excerpt weighted towards active compounds, which were near 32% of everything screened. Unless noted, no stated cut-off is given here; in the data, active means inhibition above about 30%; inactive means the rest.

SMILES	PostGolgi yeast	PostGolgi ctrl	CYP2C9 activ	CYP2C9 inhib	CYP2C19 activ	CYP2C19 inh
COc1cccc(-c2cc(C(=O)Nc3c(C)nn(Cc4ccccc4)c3C)no2)c1	.	.	.	54	.	.
Cc1cccc2cc(/C=N/NC(=O)CN3CCOCC3)c(Cl)nc12	.	.	.	.	.	.
COc1ccc(C(NC(=O)CC(C)C)NC(=O)CC(C)C)cc1OC	.	.	.	.	.	.
C=CCC(=O)OCC(=O)Nc1ccc(Oc2ccccc2)cc1	/	/	.	.	.	.
COc1cc(NS(=O)(=O)c2ccc(NC(=O)COc3ccc(C)cc3C)cc2)nc(OC)n1	.	.	.	69	.	.
Cc1ccc(NC(=O)N2CCC(C(=O)NCC(C)C)CC2)cc1	.	.	.	.	.	.
O=C(NCCc1ccccc1)c1cnc2ccccn2c1=O	.	.	.	.	.	55
COc1ccc(N(CC(=O)Nc2cccc(C(=O)O)c2)S(=O)(=O)c2c(C)noc2C)cc1	.	.	.	67.6	.	.
CCCNS(=O)(=O)c1cccc2cccnc12	.	.	.	.	.	.
Cc1ccc(-c2nc(CS(=O)(=O)CC(=O)N3CC(C)CC(C)C3)c(C)o2)cc1 (configuration not stated)	.	.	.	71	.	.
CC(C)CNC(=O)CN(C1CCCCC1)S(C)(=O)=O	.	.	.	.	.	.
COc1cc(-c2nnc(SC(C)C(=O)Nc3c(C)n(C)n(-c4ccccc4)c3=O)o2)cc(OC)c1OC (configuration not stated)	.	.	.	.	.	.
COc1ccc(Oc2ncnc3c2oc2ccc(Br)cc23)cc1	/	/	.	.	.	.
Cc1noc(C)c1S(=O)(=O)N(CC(=O)O)c1ccc2c(c1)OCO2	.	.	.	.	.	.
Cc1cc(=O)[nH]c(Cc2ccc(OC(C)C)cc2)n1	.	.	.	.	.	.
O=C(CC1(O)C(=O)Nc2ccc(Br)cc21)c1ccc2c(c1)OCO2 (configuration not stated)	.	.	.	75	.	76
COC(c1ccccc1)c1c(-c2ccccc2)nn(C)c1Cl (configuration not stated)	.	.	.	70.8	.	94.1
C/C(N)=C(/C#N)C(=O)CSc1nc2cc(Cl)ccc2s1	.	44	.	.	.	.
COCCN(CCOC)c1nc(S(=O)(=O)c2ccc(C)cc2)c(Cl)s1	.	.	.	56	.	81
O=C(NCc1ccco1)c1nn(-c2ccccc2)c(=O)c2ccccc12	.	.	.	.	.	.
CCCCN(CCCC)C(=O)c1ccccc1NC(=O)CN1C(=O)c2ccccc2C1=O	.	.	.	93	.	92
Clc1ccccc1-c1nnc2sc(CCc3ccccc3)nn12	.	.	.	53	.	88
CCOC(=O)c1sc2ccc(S(=O)(=O)N3CCCCC3)cc2c1N	.	42	.	.	.	.
COC(=O)c1nc2cc(C)ccn2c1F	.	49	.	.	.	.
Cn1cccc1Cc1nnc(SCC(=O)NCc2ccco2)n1-c1ccc(F)cc1	.	.	.	.	.	75.4
SMILES	PostGolgi yeast	PostGolgi ctrl	CYP2C9 activ	CYP2C9 inhib	CYP2C19 activ	CYP2C19 inh
COc1cc(C2C3C(=O)N(c4ccccc4)C(=O)C3ON2c2ccccc2)cc(OC)c1OC (configuration not stated)	.	.	.	.	.	50
Cc1cc(-c2c(C)[nH]n(-c3ccc(Cl)cc3)c2=O)n(-c2ccccc2)n1	.	.	.	91	.	.
Cc1ccc(-c2nc3cnccn3c2Nc2ccccc2)o1	.	.	.	76	.	83
COc1ccc(N2CCN(C(=O)C3CCCO3)CC2)cc1 (configuration not stated)	.	.	.	.	.	.
O=C(Nc1ccc(C(F)(F)F)cc1Cl)c1ccc(Cn2cc(Br)cn2)o1	.	39	.	.	.	.
COc1cccc(NS(=O)(=O)c2nc3nc(C)cc(C)n3n2)c1	.	.	.	.	.	.
CC(C)CNS(=O)(=O)c1ccc(CCC(=O)Nc2cc(Cl)ccc2Oc2ccccc2)cc1	.	.	.	73	.	.
O=C(CN1CCCCCC1)Nc1ccc(Br)cc1	.	.	.	.	.	93.2
COc1ccc(OC)c(NC(=O)CSc2nnc(Cc3cccn3C)n2-c2ccc(F)cc2)c1	.	.	.	54.2	.	72.9
CCOc1ccc(C(=O)NCCC(=O)NCCCC(=O)O)cc1	.	.	.	.	.	.
COc1c(/C=N/Nc2nc(N3CCCCC3)nc(N3CCCCC3)n2)cccc1[N+](=O)[O-]	.	.	.	.	.	.
COCCn1c(-c2ccc(Cl)cc2)cnc1SCC(=O)NCc1cccs1	.	.	.	86	.	92
O=C(CCN1C(=O)C2C3C=CC(C3)C2C1=O)NCCN1CCCc2ccccc21 (configuration not stated)	.	38.5	.	.	.	.
CCCc1cc(C(=O)N2CCN(c3ccccc3C)CC2)cs1	.	38.2	.	65.5	.	69.2
Cc1c(C(=O)NCCCN2CCCC2=O)oc2ccccc12	.	.	.	.	.	.
Cn1c(CCNC(=O)c2ccc(Cl)cc2)n[nH]c1=S	.	.	.	.	.	.
CCc1cccc(OCCCCN(CC)CC)c1	.	.	.	.	.	.
O=C(COc1ccc2ccccc2c1)Nc1ccc(Cc2ccncc2)cc1	.	.	.	94.8	.	89.8
CC(C)=CC(=O)Nc1ccccc1Br	.	.	.	.	.	.
CC(Oc1cc(-c2ccccc2)cc2ccccc12)C(=O)N1CCOCC1 (configuration not stated)	.	.	.	.	.	.
c1ccc2c3c(cc(N4CCOCC4)c2c1)OC1(N2CCOCC2)CCCCC1O3 (configuration not stated)	.	.	.	79.5	.	95.1
Cc1ccc(N(CCCCN2C(=O)c3ccccc3C2=O)C(=O)c2cccs2)cc1	.	.	.	66.0	.	61.2
COc1ccc(NCc2nnc(SCC(=O)Nc3cc(C(F)(F)F)ccc3Cl)o2)cc1	.	.	.	80	.	82
Cc1ccc(S(=O)(=O)N2CCN(c3nc(C)c4c(c3C#N)CC(C)(C)OC4)CC2)cc1	.	.	.	83	.	77
COc1ccccc1-n1c(C)cc(SC)c(C(C)=O)c1=S	.	.	.	.	.	.
SMILES	PostGolgi yeast	PostGolgi ctrl	CYP2C9 activ	CYP2C9 inhib	CYP2C19 activ	CYP2C19 inh
COc1ccc(CCNC(=O)CNS(=O)(=O)c2cccs2)cc1OC	.	.	.	.	.	64
COc1ccc(N2CCN(c3oc(COc4ccc(Cl)cc4Cl)nc3C#N)CC2)cc1	.	.	.	.	.	.
COc1cc2c(cc1OC)CN(Cc1cccs1)CC2	.	.	.	.	.	65.7
CCCCC(CC)CNC(=O)CN(C)S(=O)(=O)c1cccc2nsnc12 (configuration not stated)	.	.	.	.	.	.
Cc1nc(-c2ccccc2)sc1C(=O)CSc1ccc(Cl)cc1	.	.	.	77	.	.
CCc1nc2ccccc2c(C(=O)OCc2nnc(-c3ccccc3)o2)c1C	.	.	.	61	.	68
CCN1CCN(C(c2ccccc2F)c2nnnn2Cc2ccc3c(c2)OCO3)CC1 (configuration not stated)	.	.	.	.	.	.
COc1ccc(C(=O)N2CCCCC2)cc1S(=O)(=O)Nc1ccccc1	.	.	.	.	.	.
